Reference: the antibiotic and cytotoxicity screens of Wong et al. (2023)
About 3,300 (8.5%) of roughly 39,000 compounds were called active. Many of the other results were omitted from the sample, so actives are more common in it than they were.

system: HepG2; experiment: cytotoxicity call (relative viability < 0.9); conditions: 10 µM

SMILES | cytotoxicity call
COc1ccc(-c2cc(C(F)F)nn2-c2ccc(S(N)(=O)=O)cc2)cc1F | inactive
Cc1noc(C)c1S(=O)(=O)N(C)C[C@@H]1OCCCC[C@H](C)Oc2ccc(NC(=O)Nc3ccccc3)cc2C(=O)N([C@@H](C)CO)C[C@H]1C | inactive
CN1C(=O)c2cc(NC(=O)Cc3cccs3)ccc2OC[C@H]2O[C@H](CC(=O)NCc3ccc(-c4ccccc4)cc3)CC[C@@H]21 | inactive
Cc1ccc(S(=O)(=O)Nc2ccc3c(c2)C(=O)N([C@H](C)CO)C[C@H](C)[C@H](CN(C)C(=O)c2ccccc2)OCCCC[C@@H](C)O3)cc1 | inactive
C[C@H]1CCCCO[C@H](CN(C)S(C)(=O)=O)[C@@H](C)CN([C@@H](C)CO)C(=O)c2cc(NS(=O)(=O)c3cn(C)cn3)ccc2O1 | inactive
CC(/C=C/C(=O)NO)=C\c1ccccc1OCc1cn(-c2cccc(N(S(=O)(=O)c3ccc(C)cc3)S(=O)(=O)c3ccc(C)cc3)c2)nn1 | active
CC1(C)OC(=O)C2(C(=O)O1)[C@@H](c1ccc(-c3ccc(C(F)(F)F)cc3)cc1)CC(=O)C[C@H]2c1ccccc1 | inactive
C[C@@H]1CN([C@H](C)CO)C(=O)c2cc(NC(=O)Cc3ccccc3)ccc2O[C@@H]1CN(C)C(=O)Nc1cccc2ccccc12 | inactive
O=C(C=Cc1ccccc1)c1ccc(O)cc1 | active
C[C@@H]1CN([C@H](C)CO)C(=O)Cc2cc(NS(=O)(=O)c3ccc(Cl)cc3)ccc2O[C@H]1CN(C)Cc1ccc(Oc2ccccc2)cc1 | active
C[C@H]1CN([C@@H](C)CO)S(=O)(=O)c2ccc(-c3cccnc3)cc2O[C@@H]1CN(C)C(=O)NC1CCCC1 | inactive
C[C@H]1CN([C@@H](C)CO)C(=O)c2cccc(NC(=O)c3cnccn3)c2O[C@@H]1CN(C)S(=O)(=O)c1ccc(Cl)cc1 | inactive
C[C@H]1CN([C@@H](C)CO)C(=O)Cc2cc(NS(=O)(=O)c3ccc(Cl)cc3)ccc2O[C@@H]1CN(C)Cc1ccc(Oc2ccccc2)cc1 | active
COc1ccc(NC(=O)Nc2ccc3c(c2)C(=O)N([C@@H](C)CO)C[C@@H](C)[C@@H](CN(C)C(=O)C2CCCCC2)OCCCC[C@H](C)O3)cc1 | inactive
C[C@H](CO)N1C[C@H](C)[C@@H](CN(C)C(=O)Nc2ccc(F)cc2)Oc2c(NC(=O)c3ccc(-c4nccs4)cc3)cccc2C1=O | inactive
C[C@H]1CN([C@@H](C)CO)C(=O)c2cc(NC(=O)Nc3cccc4ccccc34)ccc2O[C@H]1CN(C)S(=O)(=O)c1ccc(F)cc1 | inactive
C[C@@H]1CN([C@@H](C)CO)C(=O)c2c(c3ccccc3n2C)-c2ccccc2CO[C@@H]1CN(C)S(=O)(=O)c1ccc(C(F)(F)F)cc1 | inactive
COc1ccc(NC(=O)N(C)C[C@@H]2Oc3ccc(NS(=O)(=O)c4c(C)noc4C)cc3C(=O)N([C@@H](C)CO)C[C@H]2C)cc1 | inactive
NCc1ccncc1 | inactive
COc1ccc(NC(=O)Nc2cccc3c2O[C@@H](CN(C)CC2CCCCC2)[C@@H](C)CN([C@@H](C)CO)C3=O)cc1 | inactive
C[C@@H]1CN([C@H](C)CO)C(=O)Cc2cc(NC(=O)CCC(F)(F)F)ccc2O[C@H]1CN(C)Cc1ccc(C(=O)Nc2ccccc2N)cc1 | inactive

SMILES | cytotoxicity call
CCCNC(=O)N1C[C@]2(CN(C2)S(=O)(=O)c2cccc(c2)OC)c2c(n(c3cc(ccc23)OC)C)[C@@H]1CO | inactive
Cc1ccc(S(=O)(=O)Nc2cc([C@@H](C(=O)OC(C)C)C(=O)C(F)(F)F)c(O)c3ccccc23)c(C)c1 | inactive
C[C@@H]1CN([C@H](C)CO)C(=O)Cc2cc(NC(=O)Nc3ccc4c(c3)OCO4)ccc2O[C@@H]1CN(C)Cc1ccc(Oc2ccccc2)cc1 | active
CCCNC(=O)Nc1ccc2c(c1)OC[C@H](C)N(Cc1ccc(-c3ccccn3)cc1)C[C@@H](C)[C@@H](OC)CN(C)C2=O | inactive
C[C@@H]1CN([C@H](C)CO)S(=O)(=O)c2ccc(/C=C/c3ccccc3)cc2O[C@H]1CN(C)C(=O)Nc1cc(F)ccc1F | inactive
CCCCCCCCNC[C@@H](O)[C@H](O)[C@@H](O)[C@@H](O)CO | inactive
C[C@H]1CN([C@@H](C)CO)C(=O)c2cccc(NS(=O)(=O)c3ccccc3)c2O[C@H]1CN(C)S(=O)(=O)c1cn(C)cn1 | inactive
C[C@@H]1CCCCO[C@H](CN(C)Cc2ccccc2)[C@@H](C)CN([C@H](C)CO)C(=O)c2cc(NC(=O)Nc3ccc(F)cc3)ccc2O1 | inactive
C[C@@H]1CN([C@H](C)CO)C(=O)Cc2cc(NC(=O)CCN3CCOCC3)ccc2O[C@H]1CN(C)Cc1ccc2c(c1)OCO2 | inactive
C[C@@H]1CCCCO[C@H](CN(C)CC2CCCCC2)[C@H](C)CN([C@@H](C)CO)C(=O)c2cc(NS(=O)(=O)c3ccc(F)cc3)ccc2O1 | inactive
C[C@@H]1CN([C@@H](C)CO)S(=O)(=O)c2ccc(C#CCN(C)C)cc2O[C@H]1CN(C)C | inactive
COc1ccc(NC(=O)N(C)C[C@@H]2OCCCC[C@@H](C)Oc3ccc(NC(=O)Cc4ccccc4)cc3C(=O)N([C@H](C)CO)C[C@@H]2C)cc1 | inactive
Cc1noc(C)c1NC(=O)Nc1ccc2c(c1)C(=O)N([C@@H](C)CO)C[C@H](C)[C@H](CN(C)Cc1ccncc1)OCCCC[C@H](C)O2 | inactive
COc1ccc(NC(=O)N2C[C@H](O)COC[C@H]3O[C@@H](CC(=O)NC4Cc5ccccc5C4)CC[C@@H]32)cc1 | inactive
CCOC(=O)[C@@](C)(N)Cc1ccc(O)c(O)c1 | inactive
O=C(C[C@H]1C[C@H]2c3cc(NC(=O)Nc4ccccc4F)ccc3O[C@H]2[C@@H](CO)O1)NCc1ccc(Oc2ccccc2)cc1 | inactive
C[C@@H]1CN([C@H](C)CO)C(=O)c2cc(C#CC3(O)CCCC3)cnc2O[C@@H]1CN(C)S(=O)(=O)c1ccc(F)cc1 | inactive
CCOc1nc(N2CCOCC2)nc(N2CCOCC2)n1 | inactive
C[C@H](CO)N1C[C@H](C)[C@H](CN(C)Cc2ccccc2)Oc2ccc(NC(=O)CCCCCC(=O)Nc3ccccc3N)cc2CC1=O | inactive
COc1ccc2c3c([nH]c2c1)[C@@H](CO)N(C[C@]13CCN(CC1)C(=O)Nc1ccccc1)C(=O)Nc1ccc(cc1)F | inactive
